From the supplement of paper PMC12350171
Where a name gives a salt, the structure may show the parent alone.

Experiments:
Settings in all cases: 20 µM
[1] = tested on: Shigella flexneri; experiment: growth AUC normalised to DMSO control (fraction of control); higher = less growth inhibition, active = hit call of the paper
How it was run: (§1)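 For the AUC endpoint, growth curves were integrated by the trapezoidal rule up to the exponential-to-stationary transition and normalised to DMSO controls on the same plate. The curves came from OD578 readings taken hourly for 24 h, in three biological replicates. Pathogens had been passaged anaerobically twice and inoculated at an OD578 of 0.01 into pre-reduced mGAM plates carrying 20 μM compound and 1% DMSO, sealed with breathable membranes. Medium for Haemophilus parainfluenzae also contained hemin and NAD.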

[2] = tested on: Vibrio cholerae; experiment: as above
How it was run: as §1

[3] = tested on: Yersinia pseudotuberculosis; experiment: as above
How it was run: as §1

[4] = tested on: P. vulgatus RND KO; experiment: growth AUC normalised to DMSO control (median) (fraction of control); higher = less growth inhibition, active = hit call of the paper
How it was run: (§2)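 In 96-well plates of mGAM seeded at OD578 0.01, strains that had been passaged twice overnight without oxygen were exposed to approved-drug library compounds at 20 μM with 1% DMSO. Hourly OD578 readings were taken for 24 h in an anaerobic incubator. The trapezoidal-rule area under the curve, with curves truncated at entry into stationary phase, was expressed relative to same-plate vehicle wells as the median of three biological replicates.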

[5] = tested on: P. vulgatus WT; experiment: as above
How it was run: as §2

[6] = tested on: S. enterica typhimurium WT; experiment: as above
How it was run: as §2

[7] = tested on: S. enterica typhimurium tolC KO; experiment: as above
How it was run: as §2

Measured: growth AUC normalised to DMSO control
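Wherever growth AUC normalised to DMSO control (median) is given: active when median AUC fell below 0.1.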

O=C(O)c1cc(/N=N/c2ccc(S(=O)(=O)Nc3ccccn3)cc2)ccc1O [Sulfasalazine]
inactive: [1] 1.01 | [2] 1.01 | [3] 0.99 | [4] 1 | [5] 1.02 | [6] 1.01 | [7] 1.01

CSc1nc2cc(Cl)c(Oc3cccc(Cl)c3Cl)cc2[nH]1 [Triclabendazole]
inactive: [5] 0.129 | [6] 0.991
active: [4] 0.0625 | [7] 0.0431

Cc1cn([C@H]2C[C@H](N=[N+]=[N-])[C@@H](CO)O2)c(=O)[nH]c1=O [Zidovudine]
active: [1] 0.155 | [3] 0.781
inactive: [2] 0.956 | [5] 0.986 | [6] 0.304

CC(C)C[C@H](NC(=O)[C@@H](O)[C@H](N)Cc1ccccc1)C(=O)O [Ubenimex]
inactive: [4] 0.448 | [5] 0.535 | [6] 1 | [7] 0.992

Cc1ccsc1C(=CCCN1CCC[C@@H](C(=O)O)C1)c1sccc1C [Tiagabine hydrochloride]
inactive: [4] 0.999 | [5] 0.984 | [6] 1 | [7] 1

Nc1c2ccccc2nc2ccccc12 [Aminacrine]
inactive: [4] 1.07 | [5] 1.02 | [6] 0.902 | [7] 0.903

O=c1oc2cc(O)ccc2s1 [Tioxolone]
inactive: [4] 1.02 | [5] 1.02 | [6] 0.989 | [7] 0.999

N=C(N)c1ccc(OCCCCCOc2ccc(C(=N)N)cc2)cc1 [Pentamidine isethionate]
inactive: [1] 0.984 | [2] 1.02 | [3] 1.02 | [4] 0.591 | [5] 0.749 | [6] 0.999 | [7] 0.985

O=C(C1CCCCC1)N1CC(=O)N2CCc3ccccc3C2C1 (stereo unspecified) [Praziquantel]
inactive: [3] 0.996 | [4] 0.997 | [5] 1.03 | [6] 1.01 | [7] 0.997

Cc1ccnc2c1NC(=O)c1cccnc1N2C1CC1 [Nevirapine]
inactive: [4] 0.995 | [5] 1.01 | [6] 1 | [7] 1

CCCNC(C)(C)C(=O)Nc1ccccc1C [Quatacaine]
inactive: [4] 1.01 | [5] 1.03 | [6] 1 | [7] 0.975

O=c1[nH]c(=O)n([C@H]2C[C@H](O)[C@@H](CO)O2)cc1C(F)(F)F [Trifluridine]
inactive: [1] 1.01 | [2] 1.05 | [3] 0.997 | [4] 0.13 | [5] 0.123 | [6] 0.964 | [7] 0.958

CCCCOC(=O)c1ccccc1Nc1cccc(C(F)(F)F)c1 [Ufenamate]
inactive: [4] 1.02 | [5] 0.978 | [6] 0.998 | [7] 0.992

C[C@H]1COc2c(N3CCN(C)CC3)c(F)cc3c(=O)c(C(=O)O)cn1c23 [Levofloxacin]
active: [4] 0.014 | [5] 0.0149 | [6] 0.00504 | [7] 0.00559

Cn1c(=O)c2nc[nH]c2n(C)c1=O [Theophylline monohydrate]
inactive: [1] 1.05 | [2] 1.07 | [3] 1.02 | [4] 1.02 | [5] 1.01 | [6] 1.01 | [7] 1

C=C(CC)C(=O)c1ccc(OCC(=O)O)c(Cl)c1Cl [Ethacrynic acid]
inactive: [1] 0.998 | [2] 1.02 | [4] 0.994 | [5] 1.01 | [6] 1 | [7] 1.02

Cc1ncc([N+](=O)[O-])n1CCO [Metronidazole]
inactive: [3] 1 | [6] 1.04 | [7] 0.991
active: [4] 0.0156 | [5] 0.0126

Cn1c(=O)c2c(ncn2C)n(C)c1=O [Caffeine]
inactive: [1] 1.04 | [2] 1.03 | [3] 1.01 | [4] 1.02 | [5] 1.02 | [6] 0.993 | [7] 0.999

O=C(NC1CCN(CCCCC2(C(=O)NCC(F)(F)F)c3ccccc3-c3ccccc32)CC1)c1ccccc1-c1ccc(C(F)(F)F)cc1 [Lomitapide]
inactive: [4] 1.01 | [5] 1.05 | [6] 1.01 | [7] 1

CN/C(=N\CCSCc1nc[nH]c1C)NC#N [Cimetidine]
inactive: [1] 0.992 | [2] 1 | [3] 1 | [4] 0.995 | [5] 1.02 | [6] 1 | [7] 0.996

NS(=O)(=O)c1cc(C(=O)NN2C[C@@H]3[C@H]4CC[C@H](C4)[C@@H]3C2)ccc1Cl [Tripamide]
inactive: [4] 1.02 | [5] 1.07 | [6] 0.999 | [7] 0.975

OC[C@H]1O[C@@H](c2ccc(Cl)c(Cc3ccc(O[C@H]4CCOC4)cc3)c2)[C@H](O)[C@@H](O)[C@@H]1O [Empagliflozin]
inactive: [4] 1.02 | [5] 1.04 | [6] 1.01 | [7] 0.992

Cc1cc(/C=C/c2ccc3cc(N(C)C)ccc3[n+]2C)c(C)n1-c1ccccc1 [Pyrvinium pamoate]
inactive: [2] 0.865 | [4] 1.01 | [5] 1.08 | [6] 1.02 | [7] 0.61

CC(=O)Oc1ccc(C(c2ccc(OC(C)=O)cc2)c2ccccn2)cc1 [Bisacodyl]
inactive: [1] 1.01 | [2] 0.991 | [3] 1.01 | [4] 1.02 | [5] 1.04 | [6] 1.01 | [7] 1.01

CCC(=O)c1c(O)cc(O)cc1O [Flopropione]
inactive: [4] 0.985 | [5] 0.986 | [6] 0.999 | [7] 0.994

CCc1oc2ccccc2c1C(=O)c1ccc(O)cc1 [Benzarone]
inactive: [4] 0.881 | [5] 0.794 | [6] 1 | [7] 0.858

CN1CCN(c2c(F)cc3c(=O)c(C(=O)O)cn4c3c2OCN4C)CC1 [Marbofloxacin]
active: [4] 0.0125 | [5] 0.0111 | [6] 0.00445 | [7] 0.00216

Oc1c(Br)cc(Br)c2cccnc12 [Broxyquinoline]
active: [5] 0.0591
inactive: [4] 0.294 | [6] 0.986 | [7] 0.561

O=C(O)Cc1ccccc1Oc1ccc(Cl)cc1Cl [Fenclofenac]
inactive: [4] 0.992 | [5] 1.05 | [6] 1.02 | [7] 1.02

CN1CCC[C@@H]1Cc1c[nH]c2ccc(CCS(=O)(=O)c3ccccc3)cc12 [Eletriptan]
inactive: [4] 1.04 | [5] 1.05 | [6] 0.987 | [7] 0.958

CCOc1cc(N)c(Cl)cc1C(=O)NCC1CN(Cc2ccc(F)cc2)CCO1 (stereo unspecified) [Mosapride]
inactive: [4] 0.938 | [5] 0.981 | [6] 0.988 | [7] 0.722

Cc1cc2nc3ccc(=[N+](C)C)cc-3sc2cc1N [Tolonium chloride]
inactive: [4] 0.996 | [5] 1 | [6] 0.981 | [7] 0.987

CC(C)OC(=O)C(C(=O)OC(C)C)=C1SC=CS1 [Malotilate]
inactive: [4] 0.988 | [5] 0.977 | [6] 1 | [7] 0.899

CCCCCCCCCCCCCCCCCCCCCC(=O)Nc1ccn([C@@H]2O[C@H](CO)[C@@H](O)[C@@H]2O)c(=O)n1 [Enocitabine]
inactive: [4] 1.01 | [5] 1.04 | [6] 1.01 | [7] 1

N#Cc1cc(NC(=O)C(=O)O)c(Cl)c(NC(=O)C(=O)O)c1 [Lodoxamide]
inactive: [4] 1 | [5] 1.04 | [6] 1 | [7] 1.01

CC(C)c1nc(N(C)S(C)(=O)=O)nc(-c2ccc(F)cc2)c1/C=C/[C@@H](O)C[C@@H](O)CC(=O)O [Rosuvastatin]
inactive: [4] 1.01 | [5] 1.03 | [6] 1.01 | [7] 1.01
